Measured values: PubChem BioAssay (EPA / NIEHS)
Records with an inconclusive call do not appear. Some structures have more than one record in an assay (separate samples or runs), and their calls can disagree. Activity calls are given as the source filed them. How the source made its calls, unless noted: active means hit-call score of the fitted dose curve at least 0.9, where 1 is the maximum; inconclusive means response in the unintended direction; inactive means score below 0.9.

Assays:
[1] = read-out: Cellular tumor antigen p53 (Homo sapiens) (UniProt P04637); assay: LTEA_HepaRG_TP53: Life Technologies and Expression Analysis (LTEA) Assay for Tumor Protein P53 (TP53) using HepaRG (AID 2283537; active means hit-call score of the fitted dose curve at least 0.9, where 1 is the maximum; inactive means score below 0.9); settings: mRNA level, 48 h; actives raise or lower the signal
Outline: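 Differentiated HepaRG cells in serum-free induction medium exposed 48 h in duplicate to 8 half-log concentrations, top 100 uM, 0.5% DMSO. TP53 mRNA by TaqMan qRT-PCR (Fluidigm), normalized to ACTB, GAPDH, POLR2A; fitted bidirectionally versus DMSO.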

[2] = read-out: UDP glucuronosyltransferase (UGT1A6), UGT1A6 (gene 54578); assay: LTEA_HepaRG_UGT1A6: Life Technologies and Expression Analysis (LTEA) Assay for UDP glucuronosyltransferase (UGT1A6) using HepaRG (AID 2283539; active means hit-call score of the fitted dose curve at least 0.9, where 1 is the maximum; inactive means score below 0.9); settings: mRNA level, 48 h; actives raise or lower the signal
Outline: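 Measures mRNA change in HepaRG hepatic cells exposed 48 h to chemicals (eight-point, maximum 100 uM, 0.5% DMSO vehicle) in serum-free induction medium. Expression normalized to endogenous controls; DMSO served as negative control and baseline.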

[3] = read-out: X-box binding protein 1 (XBP1), XBP1 (gene 7494); assay: LTEA_HepaRG_XBP1: Life Technologies and Expression Analysis (LTEA) Assay for X-box binding protein 1 (XBP1) using HepaRG (AID 2283540; active means hit-call score of the fitted dose curve at least 0.9, where 1 is the maximum; inactive means score below 0.9); settings: mRNA level, 48 h; actives raise or lower the signal
Outline: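 Eight concentrations (half-log, highest 100 uM, 0.5% DMSO) tested in duplicate on HepaRG cells over 48 h in serum-free induction medium; qRT-PCR of XBP1 normalised to ACTB, GAPDH, POLR2A.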

[4] = LTEA_HepaRG_LDH_cytotoxicity: Cytotoxicity Assessment in the Life Technologies and Expression Analysis (LTEA) Assay (AID 2283563);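 on AC50: LDH activity released into spent culture medium as a marker of cell death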
Outline: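 Spent-medium LDH after 48 h chemical exposure of HepaRG cells in serum-free induction medium; eight concentrations, half-log dilutions from 100 uM, duplicate wells, fitted upward relative to 0.5% DMSO.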

[5] = ATG_XTT_Cytotoxicity: Cytotoxicity Assessment in the Attagene TRANS-FACTORIAL HepG2 Assay (AID 2283584)
Outline: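 24 h chemical exposure of reporter-transfected HepG2; XTT signal loss vs DMSO indicates cytotoxicity.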

[6] = TOX21_p53_BLA_p2_viability: Viability Assessment in the Tox21 HCT-116 p53 Agonism Beta-lactamase Assay, Phase 2 (AID 2283591);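 further: compound exposure lasted 16 h at 37 °C; actives lower the ATP signal meaning cytotoxicity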
Outline: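 HCT-116 p53-bla cells (4000/well) rested 5 h at 37C, then received compounds in DMSO (217-fold dilution) for 16 h at 37C, 5% CO2. After the CCF4 read, CellTiter-Glo was added; ATP luminescence was read after 30 min at room temperature.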

[7] = molecular target: Cellular tumor antigen p53 (Homo sapiens) (UniProt P04637); assay: TOX21_p53_BLA_p2_ratio: Tox21 HCT-116 p53 Agonism Beta-lactamase Assay, Ratio, Phase 2 (AID 2283592)
Cellular tumor antigen p53 (Homo sapiens), sequence (P04637 whole entry, looked up): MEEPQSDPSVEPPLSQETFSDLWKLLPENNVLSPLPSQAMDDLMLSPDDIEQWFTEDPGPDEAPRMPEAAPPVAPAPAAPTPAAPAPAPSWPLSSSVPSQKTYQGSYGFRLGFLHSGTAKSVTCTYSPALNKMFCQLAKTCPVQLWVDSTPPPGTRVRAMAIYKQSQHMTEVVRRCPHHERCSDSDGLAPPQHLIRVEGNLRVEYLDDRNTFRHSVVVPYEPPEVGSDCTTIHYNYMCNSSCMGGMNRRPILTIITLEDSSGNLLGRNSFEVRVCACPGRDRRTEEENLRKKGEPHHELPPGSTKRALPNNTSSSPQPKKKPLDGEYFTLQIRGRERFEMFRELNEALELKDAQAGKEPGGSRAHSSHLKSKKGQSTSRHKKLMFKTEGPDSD
Outline: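 Human colon HCT116 cells with an inducible p53 beta-lactamase reporter are exposed to test chemicals for 16 h at 37C. Reporter induction is read as the 460/530 nm emission ratio after CCF4-AM loading, normalized to DMSO.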

[8] = TOX21_p53_BLA_p3_viability: Viability Assessment in the Tox21 HCT-116 p53 Agonism Beta-lactamase Assay, Phase 3 (AID 2283593);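 further: cells exposed to compound for 16 h before reading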
Outline: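 HCT-116 cells (4000/well) rested 5 h at 37C, then got DMSO compounds by pin tool (217-fold dilution) for 16 h at 37C, 5% CO2. After the bla read, CellTiter-Glo was added and luminescence read at 30 min, room temperature.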

[9] = molecular target: Cellular tumor antigen p53 (Homo sapiens) (UniProt P04637); assay: TOX21_p53_BLA_p3_ratio: Tox21 HCT-116 p53 Agonism Beta-lactamase Assay, Ratio, Phase 3 (AID 2283596)
Outline: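 HCT116 p53-bla cells (4000/well) given compound in DMSO (217-fold dilution) after 5 h, incubated 16 h at 37C. CCF4-AM substrate 2 h at room temperature; 460/530 nm emission ratio, gain fitted against DMSO.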

[10] = TOX21_p53_BLA_p4_viability: Viability Assessment in the Tox21 HCT-116 p53 Agonism Beta-lactamase Assay, Phase 4 (AID 2283597);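 further: hits lower the luminescence signal meaning cytotoxicity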
Outline: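 Luminescent ATP readout (CellTiter-Glo, 30 min, room temperature) in the same wells as the p53 bla ratio. HCT116 cells were treated for 16 h at 37C with DMSO-dissolved compounds.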

[11] = molecular target: Cellular tumor antigen p53 (Homo sapiens) (UniProt P04637); assay: TOX21_p53_BLA_p5_ratio: Tox21 HCT-116 p53 Agonism Beta-lactamase Assay, Ratio, Phase 5 (AID 2283599)
Outline: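 HCT-116 cells carrying a p53-inducible beta-lactamase reporter were seeded at 4000 cells/well and dosed after 5 h with compound in DMSO (217-fold dilution). After 16 h at 37C, CCF4-AM substrate was added for 2 h, and the 460/530 nm emission ratio was scored as gain-of-signal versus DMSO.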

[12] = TOX21_p53_BLA_p5_viability: Viability Assessment in the Tox21 HCT-116 p53 Agonism Beta-lactamase Assay, Phase 5 (AID 2283600)
Outline: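 Seeded cells (4000/well) settle 5 h before compound addition. Plates then incubate 16 h at 37C, receive FRET substrate for 2 h, and finally CellTiter-Glo, with luminescence measured after a 30 min room-temperature incubation.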

[13] = molecular target: Cellular tumor antigen p53 (Homo sapiens) (UniProt P04637); assay: TOX21_p53_BLA_p4_ratio: Tox21 HCT-116 p53 Agonism Beta-lactamase Assay, Ratio, Phase 4 (AID 2283601)
Outline: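 HCT116 cells carrying an inducible beta-lactamase reporter were plated at 4000 cells/well, rested 5 h, then exposed to compounds in DMSO (217-fold dilution) for 16 h at 37C. CCF4-AM substrate was loaded 2 h at room temperature; 460/530 nm emission ratio scored gain-of-signal versus DMSO.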

[14] = Tanguay_ZF_120hpf_MORT_legacy: (Legacy) Oregon State University Tanguay Lab 120 Hour Post-fertilization zebrafish Assay for Mortality (AID 2283633);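 on AC50: fitted as increase in binary mortality versus DMSO negative control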
Outline: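 Single dechorionated Tropical 5D embryos were held with test chemical (0.64% DMSO final) from 6 to 120 hpf at 28C under foil. Deaths at 24 or 120 hpf were recorded as binary calls, analysed for increase over DMSO controls.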

[15] = Tanguay_ZF_120hpf_YSE_legacy: (Legacy) Oregon State University Tanguay Lab 120 Hour Post-fertilization zebrafish Assay for Yolk Sac Edema (AID 2283634)
Outline: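 Single dechorionated embryos were held in sealed plates at 28C with test chemical (0.64% DMSO final) from 6 hpf until 120 hpf. Edema of the yolk sac was then recorded as a binary endpoint; non-mortality endpoints were skipped for dead embryos.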

[16] = Tanguay_ZF_120hpf_AXIS_legacy: (Legacy) Oregon State University Tanguay Lab 120 Hour Post-fertilization zebrafish Assay for Body Axis Malformation (AID 2283635)
Outline: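 Each dechorionated embryo was exposed alone from 6 hpf, with DMSO at 0.64% (vol/vol) and trimethyltin chloride 5 uM as positive control. Axis malformation was recorded at 120 hpf unless the embryo had died.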

[17] = Tanguay_ZF_120hpf_EYE_legacy: (Legacy) Oregon State University Tanguay Lab 120 Hour Post-fertilization zebrafish Assay for Eye Malformation (AID 2283636);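 further: binary presence or absence of eye malformation scored by brightfield in 120 hpf larvae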
Outline: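 Dechorionated wild-type Tropical 5D zebrafish embryos were exposed statically from 6 hpf, one per well, to 120 hpf at 28C in sealed, foil-covered plates with 0.64% DMSO. Eye malformation was scored present/absent by brightfield microscopy against DMSO controls.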

[18] = Tanguay_ZF_120hpf_SNOU_legacy: (Legacy) Oregon State University Tanguay Lab 120 Hour Post-fertilization zebrafish Assay for Snout Malformation (AID 2283637)
Outline: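 Tropical 5D wild-type zebrafish embryos, dechorionated with pronase at 4 hpf, were exposed singly from 6 hpf to 120 hpf statically at 28C in 0.64% DMSO. Snout malformation was scored present/absent by brightfield microscopy, fitted against DMSO.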

[19] = Tanguay_ZF_120hpf_JAW_legacy: (Legacy) Oregon State University Tanguay Lab 120 Hour Post-fertilization zebrafish Assay for Jaw Malformation (AID 2283638)
Outline: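 Wild-type 5D embryos, chorion removed at 4 hpf, dosed singly from 6 hpf; 28C static, sealed, foil-covered, to 120 hpf. Endpoint: jaw defect yes/no (brightfield); mortality excludes scoring.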

Measured: AC50

NS(=O)(=O)C(F)(F)C(F)(F)C(F)(F)C(F)(F)C(F)(F)C(F)(F)C(F)(F)C(F)(F)F
active: [1] 50 µM | [2] 13.3 µM | [3] 3.63 µM | [4] 31.4 µM | [8] 46.1 µM | [9] 47 µM | [11] 82.3 µM | [12] 46.1 µM | [14] 24.9 µM
inactive: all other assays above

Cc1cccc(C)c1N
not listed: [6] | [8] | [12] | [19]
inactive: all other assays above

OCC(O)CO
inactive: [5] | [6] | [7] | [8] | [9] | [10] | [11] | [12] | [13]

CCCN(CCC)N=O
not listed: [12]
inactive: all other assays above

C=CC(=O)NCNC(=O)C=C
not listed: [7]
inactive: all other assays above

O=NN(c1ccccc1)c1ccccc1
not listed: [4] | [5] | [8]
inactive: all other assays above

C=CC(N)=O
not listed: [5] | [10]
inactive: all other assays above

ClC1=C(Cl)[C@]2(Cl)[C@@H]3[C@@H]4C[C@@H]([C@H]5O[C@@H]45)[C@@H]3[C@@]1(Cl)C2(Cl)Cl
active: [3] 0.0249 µM
not listed: [8] | [16] | [19]
inactive: all other assays above

CN(C)CCO
inactive: all assays above

CCC(C)c1cc([N+](=O)[O-])cc([N+](=O)[O-])c1O (stereo unspecified)
active: [1] 1.55 µM | [2] 4.17 µM | [4] 3.73 µM | [7] 4.16 µM | [9] 0.984 µM | [11] 3.4 µM | [13] 4.83 µM | [14] 0.462 µM
inactive: [3] | [5] | [8] | [9] | [10] | [12] | [15] | [16] | [17] | [18] | [19]

Cc1ccccc1[N+](=O)[O-]
not listed: [14]
inactive: all other assays above

Cc1ccccc1CO[C@@H]1C[C@@]2(C(C)C)CC[C@]1(C)O2
inactive: [2] | [3] | [4] | [15] | [16] | [17] | [18] | [19]

Cc1cc(O)ccc1Cl
not listed: [15]
inactive: all other assays above

CCC(C)(CC)c1cc(NC(=O)c2c(OC)cccc2OC)on1
inactive: [2] | [3] | [4] | [14] | [15] | [16] | [17] | [18] | [19]

O=C(O)C(F)(F)C(F)(F)C(F)(F)C(F)(F)C(F)(F)C(F)(F)C(F)(F)C(F)(F)C(F)(F)F
active: [2] 38.6 µM | [4] 63.4 µM
not listed: [1] | [17]
inactive: all other assays above
